Laboratory results reported in PubChem BioAssay.
Activity calls are given as the source filed them.

Legend:
[1] = compounds binding Alexa647 anti-His antibody – biochemical, small-molecule microarray, 635 nm fluorescence, artefact control for SMM control protein annotation, primary screen (AID 1128); conditions: higher = more signal;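 further: score merges feature fluorescence with signal-to-noise for each printed compound spot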
[2] = system: Human papillomavirus type 1a E7 protein (residues 1-88); experiment: HPV1a E7 small-molecule binders, primary screen, biochemical, small-molecule microarray, residues 1-88, 635 nm (AID 1129); conditions: small-molecule microarray binding, fluorescence 635 nm; higher = more signal
[3] = target: Focal adhesion kinase 1 (Homo sapiens) (UniProt Q05397); experiment: PTK2 protein binding on printed compound slides – biochemical, small-molecule microarray, 635/667 nm fluorescence, BSA, DTT, primary screen (AID 1130); conditions: 635 nm fluorescence, higher = more signal;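 further: composite of spot emission at 667 nm and signal to noise over triplicate slides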
Focal adhesion kinase 1 (Homo sapiens), sequence (Q05397 whole entry, looked up): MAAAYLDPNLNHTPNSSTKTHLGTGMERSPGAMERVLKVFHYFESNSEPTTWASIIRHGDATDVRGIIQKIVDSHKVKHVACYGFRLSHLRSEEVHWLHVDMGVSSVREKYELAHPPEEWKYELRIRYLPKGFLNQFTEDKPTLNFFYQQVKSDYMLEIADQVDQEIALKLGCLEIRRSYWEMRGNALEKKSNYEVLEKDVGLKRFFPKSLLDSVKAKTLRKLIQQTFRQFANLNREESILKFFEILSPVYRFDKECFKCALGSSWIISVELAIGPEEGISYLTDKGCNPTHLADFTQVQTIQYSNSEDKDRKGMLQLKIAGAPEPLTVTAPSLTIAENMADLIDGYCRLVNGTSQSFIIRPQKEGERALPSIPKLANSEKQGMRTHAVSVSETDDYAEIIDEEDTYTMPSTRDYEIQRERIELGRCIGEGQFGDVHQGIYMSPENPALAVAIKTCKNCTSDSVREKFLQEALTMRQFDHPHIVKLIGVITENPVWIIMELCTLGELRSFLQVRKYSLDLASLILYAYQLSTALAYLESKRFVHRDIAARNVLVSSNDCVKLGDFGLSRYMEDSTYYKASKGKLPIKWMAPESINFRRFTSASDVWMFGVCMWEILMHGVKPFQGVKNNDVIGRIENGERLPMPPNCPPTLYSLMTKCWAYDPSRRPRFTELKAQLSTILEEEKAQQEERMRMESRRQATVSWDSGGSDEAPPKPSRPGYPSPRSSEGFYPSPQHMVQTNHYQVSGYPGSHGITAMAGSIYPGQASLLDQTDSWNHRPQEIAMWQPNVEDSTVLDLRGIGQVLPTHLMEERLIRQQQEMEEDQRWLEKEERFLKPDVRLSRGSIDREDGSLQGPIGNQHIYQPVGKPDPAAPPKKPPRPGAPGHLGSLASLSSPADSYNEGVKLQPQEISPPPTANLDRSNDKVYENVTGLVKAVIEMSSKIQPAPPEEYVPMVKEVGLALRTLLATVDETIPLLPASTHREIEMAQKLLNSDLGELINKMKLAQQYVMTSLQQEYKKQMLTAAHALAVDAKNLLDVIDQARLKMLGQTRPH

[4] = system: Fibrinogen (Alexa647-labelled); experiment: Alexa647-fibrinogen binding to printed small molecules – biochemical, small-molecule microarray, 635/667 nm fluorescence, artefact control for SMM control-protein annotation, profiling panel (AID 1131); conditions: fibrinogen-A647 binding fluorescence, higher = more signal;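 further: z-score merges 667 nm fluorescence with per-spot signal-to-noise over triplicate slides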
[5] = target: Follistatin (Homo sapiens) (UniProt P19883); experiment: FST protein binding to printed compounds – biochemical, small-molecule microarray, 635/667 nm fluorescence, primary screen (AID 1132); conditions: 635 nm fluorescence, higher = more signal
Follistatin (Homo sapiens), sequence (P19883 whole entry, looked up): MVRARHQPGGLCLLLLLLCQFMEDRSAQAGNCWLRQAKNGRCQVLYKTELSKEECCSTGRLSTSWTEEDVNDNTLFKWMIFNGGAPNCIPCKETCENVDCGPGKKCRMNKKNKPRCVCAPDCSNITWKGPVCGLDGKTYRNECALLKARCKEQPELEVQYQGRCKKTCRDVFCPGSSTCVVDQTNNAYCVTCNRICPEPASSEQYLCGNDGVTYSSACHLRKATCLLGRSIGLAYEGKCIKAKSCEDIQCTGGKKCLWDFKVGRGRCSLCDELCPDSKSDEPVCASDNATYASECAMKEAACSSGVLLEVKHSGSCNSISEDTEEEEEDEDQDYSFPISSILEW

[6] = target: Fibroblast growth factor 2 (Homo sapiens) (UniProt P09038); experiment: basic fibroblast growth factor binding to printed compounds – biochemical, small-molecule microarray, 635/667 nm fluorescence, primary screen (AID 1133); conditions: FGF2, fluorescence 635/667, higher = more signal
Fibroblast growth factor 2 (Homo sapiens), sequence (P09038 whole entry, looked up): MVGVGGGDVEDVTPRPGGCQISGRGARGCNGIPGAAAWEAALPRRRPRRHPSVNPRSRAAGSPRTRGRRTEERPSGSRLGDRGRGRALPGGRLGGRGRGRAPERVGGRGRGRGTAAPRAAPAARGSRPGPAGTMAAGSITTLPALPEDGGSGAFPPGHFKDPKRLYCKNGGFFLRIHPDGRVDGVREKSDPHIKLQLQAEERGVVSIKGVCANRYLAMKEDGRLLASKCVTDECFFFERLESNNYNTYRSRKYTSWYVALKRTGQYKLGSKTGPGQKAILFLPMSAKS

[7] = JC-1 mitochondrial potential readout, lung cancer cells – cell-based, A549, JC-1 fluorescence, basal, 24 h, 100 nL, profiling panel (AID 1138); conditions: higher = more signal;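 further: A549 lung adenocarcinoma cells under basal conditions with no added stimulus; test concentration not given here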
Lefty1 = Lefty1 protein binding to printed compounds – biochemical, small-molecule microarray, 635/667 nm fluorescence, primary screen (AID 1139); conditions: fluorescence 635/667, higher = more signal
[8] = system: wheat germ agglutinin (Triticum aestivum), Alexa647-labelled; experiment: Alexa647-WGA lectin binding to printed small molecules – biochemical, small-molecule microarray, 635/667 nm fluorescence, artefact control for SMM control-protein annotation, profiling panel (AID 1140); conditions: WGA-A647 binding, 635 nm fluorescence, higher = more signal;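 further: score merges 667 nm feature emission with signal to noise over triplicate slides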
[9] = target: Luciferin 4-monooxygenase (Photinus pyralis) (UniProt P08659); experiment: inhibition of purified Photinus pyralis luciferase – biochemical, luminescence, purified enzyme, 2006 set, primary screen (AID 1141); conditions: purified firefly luciferase, SteadyGlo luminescence, 30 min; higher = more signal, called active from +8 up or from −8 down;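 further: cell-free assay with purified firefly luciferase at 100 ng per well in PBS; test concentration not given here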
Luciferin 4-monooxygenase (Photinus pyralis), sequence (P08659 whole entry, looked up): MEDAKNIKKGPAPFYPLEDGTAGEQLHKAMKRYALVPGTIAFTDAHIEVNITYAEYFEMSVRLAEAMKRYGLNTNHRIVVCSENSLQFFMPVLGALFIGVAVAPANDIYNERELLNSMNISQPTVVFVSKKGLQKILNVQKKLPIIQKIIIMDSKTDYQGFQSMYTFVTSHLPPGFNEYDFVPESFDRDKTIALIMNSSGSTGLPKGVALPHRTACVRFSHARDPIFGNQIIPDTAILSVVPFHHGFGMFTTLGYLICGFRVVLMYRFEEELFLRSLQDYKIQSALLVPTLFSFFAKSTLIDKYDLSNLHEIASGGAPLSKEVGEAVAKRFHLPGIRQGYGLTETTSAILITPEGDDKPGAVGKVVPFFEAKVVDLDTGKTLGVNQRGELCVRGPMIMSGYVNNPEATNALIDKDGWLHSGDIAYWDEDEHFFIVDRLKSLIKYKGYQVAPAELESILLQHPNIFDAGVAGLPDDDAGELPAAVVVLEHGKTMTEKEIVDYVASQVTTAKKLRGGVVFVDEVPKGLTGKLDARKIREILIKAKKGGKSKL

| SMILES | composite z-score [1] | composite z-score [2] | composite z-score [3] | composite z-score [4] | composite z-score [5] | composite z-score [6] | z-score [7] | composite z-score (Lefty1) | composite z-score [8] | z-score [9] |
| --- | --- | --- | --- | --- | --- | --- | --- | --- | --- | --- |
| NC(=O)NCC#Cc1ccc2c(c1)[C@]1(C(=O)N2)[C@H](c2ccc(O)cc2)N2[C@H](c3ccccc3)[C@H](c3ccccc3)OC(=O)[C@H]2[C@@H]1C(=O)NC[C@H](O)c1ccccc1 | -0.652 | -0.843 | -0.126 | -1.74 | -2.12 | -1.11 | 0.717 | -3.02 | -1.82 | -0.498 (inactive) |
| COc1ccc([Si](C)(C)[C@@H]2[C@@H](CCO)O[C@]3(C(=O)N(Cc4ccccc4)c4ccc(N5CCCCC5=O)cc43)[C@H]2C)cc1 | 1.47 | 1.17 | 1.61 | 0.734 | 1.13 | 0.634 | -0.167 | 0.788 | 0.184 | 0.0481 (inactive) |
| C=CCC(OC(C)=O)[C@@H]1[C@@H](N(Cc2cccc3ccccc23)C(=O)c2ccc(C)cc2)c2cc(OCCCO)ccc2N1C(=O)c1ccc2ccccc2c1 (stereo not given in full) | -0.204 | 0.133 | 0.0096 | 0.189 | 0.672 | 0.123 | 1.15 | 0.102 | -0.193 | -0.195 (inactive) |
| NCCCCCCNC(=O)[C@H]1C[C@H]2C(=O)N3CCC[C@H]3C(=O)N2[C@H]1c1ccc(O)cc1 | 2.79 | 0.609 | 1.1 | 0.437 | 1.36 | 1.66 | -0.712 | 0.918 | 0.752 | 0.24 (inactive) |
| COC(=O)[C@@]1(Cc2ccc(F)cc2)[C@@H]2[C@@H](CC(=O)[C@H]2CC(=O)C(=O)N2CCCC2)CN1C(=O)c1ccccc1 | 0.266 | 1.24 | 1.51 | 0.931 | 0.95 | 0.455 | 0.694 | -1.01 | 0.772 | 2.19 (inactive) |
| C[N+](C)(C)CCCC[C@@H]1NC(=O)[C@@H]2C[C@H](C(=O)NCCCCCNC(=O)CS)[C@H](c3cccc(OCCO)c3)N2C1=O | 0.664 | 0.14 | 0.0046 | 0.909 | 1.25 | 1.5 | 1.71 | 0.272 | 0.134 | -1.68 (inactive) |
| CC(C)c1ccc(NN2C(C(O)c3ccccn3)C=CC3C(=O)N(c4ccccc4)C(=O)C32)cc1 (stereo not given) | 0.75 | 1.28 | 0.405 | 0.947 | 1.28 | 1.48 | 1.14 | 1.18 | 0.976 | -1.5 (inactive) |
| COc1ccc([Si](C)(C)[C@@H]2[C@@H](CCO)O[C@]3(C(=O)N(Cc4ccc(N5C(=O)c6ccccc6Oc6ccccc65)cc4)c4ccccc43)[C@H]2C)cc1 | 0.0758 | -0.235 | -0.394 | -0.0953 | -0.163 | -1.1 | -0.285 | 0.0179 | 0.104 | 0.173 (inactive) |
| CCOC(=O)C[C@H]1[C@H](OC(=O)c2ccc(C(=O)c3ccccc3)cc2)[C@@H](NC(=O)C2CCCCC2)c2cc(OCCCO)ccc2N1C(=O)Cc1ccc(OC)cc1 | 0.027 | 0.785 | 0.494 | 0.441 | 0.432 | 0.0799 | 1.36 | 0.942 | 0.221 | 0.13 (inactive) |
| COc1ccccc1CN1C(=O)c2ccccc2[C@@H](C(=O)NCC(C)C)[C@@H]1c1ccc(CO)cc1 | 0.366 | 1.18 | 0.088 | 0.707 | 1.23 | 1.56 | 0.163 | -0.632 | 0.342 | -0.836 (inactive) |
| C=CCOC(=O)[C@@H]1[C@H]2C(=O)O[C@H](c3ccccc3)[C@H](c3ccccc3)N2[C@H](c2ccc(OCCOC(=O)[C@H]3C[C@H]4C(=O)N[C@@H](Cc5ccccc5)C(=O)N4[C@H]3c3cccc(OCCO)c3)cc2)[C@@]12C(=O)Nc1ccc(I)cc12 | 1.51 | 1.2 | 0.819 | 0.464 | 1.42 | 1.72 | -1.37 | 1.33 | 0.548 | -3.65 (inactive) |
| CC(C)CCC[C@@H](C)[C@H]1CC[C@@]2(C)C3=C(CC[C@]12C)[C@@]1(C)CC[C@H](OC(=O)c2ccc(N)cc2)C(C)(C)C1CC3 (stereo not given in full) | 0.467 | 0.398 | 0.108 | 0.483 | 0.552 | 0.612 | 1.32 | 0.552 | 0.0599 | -1.43 (inactive) |
| CO[C@H]1O[C@H](CO)[C@@H](OC(=O)Nc2ccc(C(F)(F)F)cc2)[C@H](OC(=O)Nc2ccccc2)[C@H]1OC(=O)Nc1ccccc1 | 2.65 | 1.25 | 1.15 | 0.737 | 1.29 | 0.805 | -1.89 | 0.88 | 1.33 | -0.579 (inactive) |
| COC(=O)c1ccc(OC)c(/C=C\CC(CCc2ccccc2)OC(=O)c2ccncc2)c1 (stereo not given) | 0.499 | -0.235 | -0.21 | -0.358 | 1.45 | 1.23 | 1.38 | 1.01 | 0.334 | -0.912 (inactive) |
| COC(=O)C(CC#Cc1ccc2c(c1)[C@]1(C(=O)N2)[C@H](c2ccc(O)cc2)N2[C@H](c3ccccc3)[C@H](c3ccccc3)OC(=O)[C@H]2[C@@H]1C(N)=O)C(=O)OC | -2.69 | -1.91 | -0.627 | -1.96 | -2.01 | -1.44 | 1.42 | -2.6 | -2.35 | -0.899 (inactive) |
| COc1ccc(C#Cc2ccc3c(c2)[C@]2(C(=O)N3)[C@H](C(N)=O)[C@H]3C(=O)O[C@H](c4ccccc4)[C@H](c4ccccc4)N3[C@@H]2c2ccc(O)cc2)cc1 | 1.69 | 1.22 | 1.6 | 0.844 | 0.658 | 0.717 | -1.4 | 0.339 | 0.317 | 0.734 (inactive) |
